Out of some 5,500 compounds screened, about 2,000 (36%) were called active. About 18% were inconclusive and are not listed. Cut-off read from the data, not from the text of the source: active = normalized growth mostly below about 0.91 (no sharp cut-off); inconclusive = no clear call, values can overlap the other calls; inactive = mostly above about 0.92. The list shows a part of the results.
Assay: chemical genetic growth profiling, strain panel (AID 1159580);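 note: tested at 20 µM; growth read once vehicle control cultures reached saturation at 30 °C; 1 = growth at the plate median or of vehicle wells; lower values mean less growth of the strain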
Conditions: growth OD
[1] = S. cerevisiae deletion strains, locus YAL013W, strain DEP1, hits give low values
[2] = S. cerevisiae deletion strains, locus YBR229C, strain ROT2, hits give low values
[3] = S. cerevisiae deletion strains, locus YDL101C, strain DUN1, hits give low values
[4] = S. cerevisiae deletion strains, locus YDR150W, strain NUM1, hits give low values
[5] = S. cerevisiae deletion strains, locus YEL061C, strain CIN8, hits give low values
[6] = S. cerevisiae deletion strains, locus YGR078C, strain PAC10, hits give low values
[7] = S. cerevisiae deletion strains, locus YHR030C, strain SLT2, hits give low values
[8] = S. cerevisiae deletion strains, locus YHR087W, strain rtc3, hits give low values
[9] = S. cerevisiae deletion strains, locus YJL187C, strain SWE1, hits give low values
[10] = S. cerevisiae deletion strains, locus YJR043C, strain POL32, hits give low values
[11] = S. cerevisiae deletion strains, locus YJR075W, strain HOC1, hits give low values
[12] = S. cerevisiae deletion strains, locus YKL190W, strain CNB1, hits give low values
[13] = S. cerevisiae deletion strains, locus YLR039C, strain RIC1, hits give low values
[14] = S. cerevisiae deletion strains, locus YLR058C, strain SHM2 (second series), hits give low values
[15] = S. cerevisiae deletion strains, locus YLR085C, strain ARP6, hits give low values
[16] = S. cerevisiae deletion strains, locus YLR262C, strain YPT6, hits give low values
[17] = S. cerevisiae deletion strains, locus YML094W, strain GIM5, hits give low values
[18] = S. cerevisiae deletion strains, locus YMR219W, strain ESC1, hits give low values
[19] = S. cerevisiae deletion strains, locus YMR263W, strain SAP30, hits give low values
[20] = S. cerevisiae deletion strains, locus YNL153C, strain GIM3, hits give low values
[21] = S. cerevisiae deletion strains, locus YNL298W, strain CLA4 (second series), hits give low values
[22] = S. cerevisiae deletion strains, locus YNL322C, strain KRE1, hits give low values
[23] = S. cerevisiae deletion strains, locus YNR030W, strain Alg12, hits give low values
[24] = S. cerevisiae deletion strains, locus YPL055C, strain LGE1, hits give low values
[25] = S. cerevisiae deletion strains, locus YPL241C, strain CIN2, hits give low values
[26] = S. cerevisiae deletion strains, locus YPR135W, strain CTF4, hits give low values
[27] = S. cerevisiae deletion strains, locus YAR019C, strain CDC15, hits give low values
[28] = S. cerevisiae deletion strains, locus YDL017W, strain CDC7, hits give low values
[29] = S. cerevisiae deletion strains, locus YDL028C, strain MPS1, hits give low values
[30] = S. cerevisiae deletion strains, locus YDL108W, strain KIN28, hits give low values
[31] = S. cerevisiae deletion strains, locus YDL132W, strain cdc53, hits give low values
[32] = S. cerevisiae deletion strains, locus YDL214C, strain PRR2, hits give low values
[33] = S. cerevisiae deletion strains, locus YDR052C, strain DBF4, hits give low values
[34] = S. cerevisiae deletion strains, locus YDR054C, strain cdc34, hits give low values
[35] = S. cerevisiae deletion strains, locus YDR477W, strain SNF1, hits give low values
[36] = S. cerevisiae deletion strains, locus YER123W, strain YCK3, hits give low values
[37] = S. cerevisiae deletion strains, locus YER133W, strain GLC7, hits give low values
[38] = S. cerevisiae deletion strains, locus YFL009W, strain cdc4, hits give low values
[39] = S. cerevisiae deletion strains, locus YFL029C, strain CAK1, hits give low values
[40] = S. cerevisiae deletion strains, locus YFR003C, strain YPI1, hits give low values
[41] = S. cerevisiae deletion strains, locus YFR019W, strain FAB1, hits give low values
[42] = S. cerevisiae deletion strains, locus YFR028C, strain CDC14, hits give low values
[43] = S. cerevisiae deletion strains, locus YGR040W, strain KSS1, hits give low values
[44] = S. cerevisiae deletion strains, locus YGR052W, strain FMP48, hits give low values
[45] = S. cerevisiae deletion strains, locus YGR092W, strain DBF2, hits give low values
[46] = S. cerevisiae deletion strains, locus YHR079C, strain IRE1, hits give low values
[47] = S. cerevisiae deletion strains, locus YHR205W, strain SCH9, hits give low values
[48] = S. cerevisiae deletion strains, locus YIL147C, strain SLN1, hits give low values
[49] = S. cerevisiae deletion strains, locus YJL095W, strain BCK1, hits give low values
[50] = S. cerevisiae deletion strains, locus YJR016C, strain ILV3, hits give low values
[51] = S. cerevisiae deletion strains, locus YJR066W, strain TOR1, hits give low values
[52] = S. cerevisiae deletion strains, locus YKL048C, strain ELM1, hits give low values
[53] = S. cerevisiae deletion strains, locus YKL101W, strain HSL1, hits give low values
[54] = S. cerevisiae deletion strains, locus YKL193C, strain SDS22, hits give low values
[55] = S. cerevisiae deletion strains, locus YLR113W, strain HOG1, hits give low values
[56] = S. cerevisiae deletion strains, locus YLR133W, strain CKI1, hits give low values
[57] = S. cerevisiae deletion strains, locus YLR403W, strain SFP1, hits give low values
[58] = S. cerevisiae deletion strains, locus YML070W, strain DAK1, hits give low values
[59] = S. cerevisiae deletion strains, locus YMR001C, strain CDC5, hits give low values
[60] = S. cerevisiae deletion strains, locus YMR205C, strain PFK2 (second series), hits give low values
[61] = S. cerevisiae deletion strains, locus YMR277W, strain FCP1, hits give low values
[62] = S. cerevisiae deletion strains, locus YNL006W, strain LST8, hits give low values
[63] = S. cerevisiae deletion strains, locus YNL020C, strain ARK1, hits give low values
[64] = S. cerevisiae deletion strains, locus YNL183C, strain NPR1, hits give low values
[65] = S. cerevisiae deletion strains, locus YNL207W, strain RIO2, hits give low values
[66] = S. cerevisiae deletion strains, locus YNL307C, strain MCK1 (second series), hits give low values
[67] = S. cerevisiae deletion strains, locus YOL078W, strain AVO1, hits give low values
[68] = S. cerevisiae deletion strains, locus YOL136C, strain PFK27, hits give low values
[69] = S. cerevisiae deletion strains, locus YOR061W, strain CKA2, hits give low values
[70] = S. cerevisiae deletion strains, locus YOR231W, strain MKK1, hits give low values
[71] = S. cerevisiae deletion strains, locus YOR329C, strain SCD5, hits give low values
[72] = S. cerevisiae deletion strains, locus YPL153C, strain RAD53, hits give low values
[73] = S. cerevisiae deletion strains, locus YPL204W, strain HRR25, hits give low values
[74] = S. cerevisiae deletion strains, locus YPL209C, strain IPL1, hits give low values
[75] = S. cerevisiae deletion strains, locus YPL256C, strain CLN2, hits give low values
[76] = S. cerevisiae deletion strains, locus YPR025C, strain CCL1, hits give low values
[77] = S. cerevisiae deletion strains, locus YPR111W, strain DBF20, hits give low values
[78] = S. cerevisiae deletion strains, strain NNK1, hits give low values
[79] = S. cerevisiae deletion strains, strain TSCII, hits give low values

Measured: normalized growth

CCOC(=O)c1cnc(SCC(=O)c2ccc(Cl)cc2Cl)[nH]1
inactive: [1] 1 | [2] 1 | [3] 1 | [4] 1.02 | [5] 1.03 | [6] 1.02 | [7] 0.936 | [8] 1.01 | [9] 1.03 | [10] 0.999 | [11] 1 | [12] 0.993 | [13] 0.934 | [14] 1.01 | [15] 1.06 | [16] 0.914 | [17] 1.01 | [18] 1.01 | [19] 0.938 | [20] 1 | [21] 1.04 | [22] 1.01 | [23] 0.988 | [24] 1.08 | [25] 1.01 | [26] 0.851

CCOC(=O)c1c[nH]c2c(F)cccc2c1=O
inactive: [2] 1 | S. cerevisiae deletion strains, locus YCL061C, strain MRC1, hits give low values 0.985 | [3] 0.963 | [4] 0.963 | [5] 1.04 | [6] 0.982 | [7] 1.03 | [8] 1.02 | [9] 1.01 | [10] 0.988 | [11] 0.973 | [12] 0.993 | [13] 1.06 | [14] 1.01 | [15] 1.03 | [16] 1.04 | [17] 1.02 | [18] 0.997 | [19] 1.01 | [20] 0.973 | [21] 0.981 | [22] 0.996 | [23] 0.978 | [24] 1.02 | [25] 0.962 | [26] 0.985 | S. cerevisiae strains, strain wild type, hits give low values 0.989

CCOC(=O)c1cnc(-c2ccccn2)[nH]c1=O
inactive: [27] 0.933 | S. cerevisiae deletion strains, locus YBL105C, strain PKC1, hits give low values 0.955 | S. cerevisiae deletion strains, locus YBR135W, strain CKS1, hits give low values 0.932 | S. cerevisiae deletion strains, locus YBR136W, strain MEC1, hits give low values 0.94 | S. cerevisiae deletion strains, locus YBR160W, strain CDC28, hits give low values 0.934 | [28] 0.957 | [29] 0.94 | [3] 0.955 | [30] 0.943 | [31] 0.948 | [32] 0.825 | [33] 0.952 | [34] 0.899 | S. cerevisiae deletion strains, locus YDR226W, strain ADK1, hits give low values 0.935 | [35] 0.85 | [37] 0.856 | [38] 0.907 | [39] 0.932 | [40] 0.947 | [41] 0.819 | [42] 0.937 | [43] 0.866 | [44] 0.69 | [45] 0.638 | S. cerevisiae deletion strains, locus YHR082C, strain KSP1, hits give low values 0.839 | [47] 0.965 | [48] 0.935 | S. cerevisiae deletion strains, locus YJL128C, strain PBS2, hits give low values 1.01 | S. cerevisiae deletion strains, locus YJL157C, strain FAR1, hits give low values 0.743 | [50] 0.934 | S. cerevisiae deletion strains, locus YJR066W, strain TOR1 (second series), hits give low values 0.741 | [51] 0.652 | [52] 0.927 | S. cerevisiae deletion strains, locus YKL067W, strain YNK1, hits give low values 0.818 | [53] 0.871 | [54] 0.917 | S. cerevisiae deletion strains, locus YKL203C, strain TOR2, hits give low values 0.901 | [56] 0.834 | [57] 0.785 | [58] 0.744 | [59] 0.934 | [60] 0.848 | [61] 0.922 | [62] 0.966 | [63] 0.833 | S. cerevisiae deletion strains, locus YNL161W, strain CBK1, hits give low values 0.933 | [64] 0.603 | [65] 0.926 | S. cerevisiae deletion strains, locus YNL222W, strain SSU72, hits give low values 0.921 | [66] 0.759 | [67] 0.92 | [68] 0.752 | [69] 0.835 | S. cerevisiae deletion strains, locus YOR119C, strain RIO1, hits give low values 0.863 | [71] 0.948 | S. cerevisiae deletion strains, locus YPL031C, strain PHO85, hits give low values 0.82 | [72] 0.759 | [73] 0.773 | [74] 0.946 | [76] 0.953 | S. cerevisiae deletion strains, locus YPR106W, strain ISR1, hits give low values 0.944 | [77] 0.939 | [78] 0.932 | [79] 0.916
active: [36] 0.453 | [7] 0.734 | [46] 0.426 | [49] 0.432 | [55] 0.487 | [70] 0.413 | [75] 0.464

Cc1ccc(NC(=S)C(C#N)C(=O)N2CCCC2)c(C)c1 (stereo unspecified)
inactive: [1] 1.01 | [2] 0.998 | [3] 1.01 | [4] 0.928 | [5] 1.02 | [6] 0.988 | S. cerevisiae deletion strains, locus YGR229C, strain SMI1, hits give low values 1 | [7] 1.06 | [8] 1.01 | [10] 1.01 | [11] 1.02 | [12] 1.01 | [13] 1.02 | [14] 0.995 | [15] 1.06 | [16] 1 | [17] 1.03 | [18] 1 | [19] 0.922 | S. cerevisiae deletion strains, locus YMR307W, strain GAS1, hits give low values 1.03 | [20] 0.98 | [21] 1.03 | [22] 0.988 | [23] 1.02 | S. cerevisiae deletion strains, locus YOL006C, strain TOP1, hits give low values 1.04 | [24] 0.948 | [25] 1.02 | [26] 1.04

N#CC(C(=O)Nc1cccc(C(F)(F)F)c1)C(=S)Nc1ccccc1Cl (stereo unspecified)
inactive: [27] 0.992 | [28] 0.985 | [29] 1 | [30] 0.99 | [31] 0.976 | [33] 1 | [34] 0.98 | [36] 0.969 | [38] 0.989 | [39] 1 | [40] 0.997 | [41] 0.957 | [42] 0.977 | [45] 0.98 | [7] 0.957 | [46] 0.978 | [47] 0.975 | [48] 0.996 | [49] 0.914 | [50] 0.978 | [51] 0.78 | [52] 0.986 | [53] 0.994 | [54] 0.998 | [56] 0.984 | [57] 0.979 | [58] 0.966 | [59] 0.995 | [60] 0.991 | [61] 0.98 | [62] 0.991 | [63] 0.981 | [65] 0.996 | [66] 0.983 | [67] 0.992 | [68] 0.959 | [69] 0.97 | [70] 1.01 | [71] 0.997 | [72] 0.963 | [73] 0.963 | [74] 1 | [76] 0.993 | [78] 1.02 | [79] 0.996
active: [32] 0.296 | [35] 0.105 | [37] 0.143 | [43] 0.147 | [44] 0.396 | [55] 0.449 | [64] 0.191 | [75] 0.501 | [77] 0.784

From PubChem BioAssay AID1159580 (chemical genetic matrix, 2015)
